Assay results reported in the supplement of paper PMC6089552.
About 300 (9.4%) of roughly 3,200 compounds showed activity. The full list was thinned out, with actives kept by preference.

Tested on: A673/TR/shEF
Experiment: cell viability (LOESS-normalised, relative to median of negative controls) (log2 ratio); higher = more viable cells (less compound effect), active = hit call of the paper (over 3 MAD below the median)
Conditions: treatment time: 72 h
Procedure, shortened: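 For three days, A673/TR/shEF Ewing sarcoma cells in 384-well plates (1,500 per well) were treated with library compounds at two or more concentrations or with DMSO controls, after doxycycline had been added or withheld 24 h beforehand to induce EWS-FLI1 shRNA knockdown. Viability was read by CellTiter-Glo luminescence on an Envision reader. The data were LOESS-corrected per plate, divided by the median of negative controls and log2-transformed.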

[1] = 0.25 µM, library screen: screen1, EWS-FLI1 expression: high (no doxycycline)
[2] = 0.25 µM, library screen: screen1, EWS-FLI1 expression: low (doxycycline-induced shRNA knockdown)
[3] = 2.5 µM, library screen: screen1, EWS-FLI1 expression: high (no doxycycline)
[4] = 2.5 µM, library screen: screen1, EWS-FLI1 expression: low (doxycycline-induced shRNA knockdown)
[5] = 0.025 µM, library screen: screen2, EWS-FLI1 expression: high (no doxycycline)
[6] = 0.025 µM, library screen: screen2, EWS-FLI1 expression: low (doxycycline-induced shRNA knockdown)
[7] = 0.25 µM, library screen: screen2, EWS-FLI1 expression: high (no doxycycline)
[8] = 0.25 µM, library screen: screen2, EWS-FLI1 expression: low (doxycycline-induced shRNA knockdown)
[9] = 2.5 µM, library screen: screen2, EWS-FLI1 expression: high (no doxycycline)
[10] = 2.5 µM, library screen: screen2, EWS-FLI1 expression: low (doxycycline-induced shRNA knockdown)
[11] = 25 µM, library screen: screen2, EWS-FLI1 expression: high (no doxycycline)
[12] = 25 µM, library screen: screen2, EWS-FLI1 expression: low (doxycycline-induced shRNA knockdown)
[13] = 0.103 µM, library screen: screen3, EWS-FLI1 expression: high (no doxycycline)
[14] = 0.103 µM, library screen: screen3, EWS-FLI1 expression: low (doxycycline-induced shRNA knockdown)
[15] = 0.308 µM, library screen: screen3, EWS-FLI1 expression: high (no doxycycline)
[16] = 0.308 µM, library screen: screen3, EWS-FLI1 expression: low (doxycycline-induced shRNA knockdown)
[17] = 0.926 µM, library screen: screen3, EWS-FLI1 expression: high (no doxycycline)
[18] = 0.926 µM, library screen: screen3, EWS-FLI1 expression: low (doxycycline-induced shRNA knockdown)
[19] = 2.8 µM, library screen: screen3, EWS-FLI1 expression: high (no doxycycline)
[20] = 2.8 µM, library screen: screen3, EWS-FLI1 expression: low (doxycycline-induced shRNA knockdown)
[21] = 8.3 µM, library screen: screen3, EWS-FLI1 expression: high (no doxycycline)
[22] = 8.3 µM, library screen: screen3, EWS-FLI1 expression: low (doxycycline-induced shRNA knockdown)
[23] = 25 µM, library screen: screen3, EWS-FLI1 expression: high (no doxycycline)
[24] = 25 µM, library screen: screen3, EWS-FLI1 expression: low (doxycycline-induced shRNA knockdown)

Measured: cell viability (log2)

CC1(C)C(=O)C=C[C@]2(C)C3CC[C@@]4(C)[C@H](c5ccoc5)C[C@H]5O[C@]54C3[C@H](O)CC12 (some centres undefined)
inactive: [1] 0.0404 | [2] 0.00309 | [3] 0.102 | [4] 0.0462

C[C@H]1C(=O)O[C@@H]2CCN3CC=C(COC(=O)[C@](C)(O)[C@]1(C)O)[C@H]23
inactive: [5] 0.0665 | [6] 0.0541 | [1] 0.00981 | [2] 0.0549 | [7] 0.122 | [8] 0.0363 | [3] 0.0901 | [4] 0.111 | [9] 0.0833 | [10] 0.0416 | [11] 0.0406 | [12] 0.0625

CC1=C(O)C(=O)C=C2C1=CC=C1[C@@]2(C)CC[C@@]2(C)[C@@H]3C[C@](C)(C(=O)O)CC[C@]3(C)CC[C@]12C
active: [3] -1.03 | [9] -4.23 | [10] -0.301 | [11] -4.23 | [12] -3.9
inactive: [5] 0.14 | [6] 0.0632 | [1] 0.0936 | [2] 0.0786 | [7] 0.154 | [8] 0.0872 | [4] 0.0632

Cc1c(O)c(O)cc2c1CC=C1[C@@]2(C)CC[C@@]2(C)[C@@H]3C[C@](C)(C(=O)O)CC[C@]3(C)CC[C@]12C
inactive: [1] 0.102 | [2] 0.0187 | [3] 0.0348 | [4] 0.22

COC(=O)[C@]1(C)CC[C@]2(C)CC[C@]3(C)C4=CC=C5C(=CC(=O)C(O)=C5C)[C@]4(C)CC[C@@]3(C)[C@@H]2C1
inactive: [1] -0.0347 | [2] 0.133
active: [3] -2.91 | [4] -3.05

COC(=O)[C@]1(C)CC[C@]2(C)CC[C@]3(C)C4=CCc5c(cc(O)c(O)c5C)[C@]4(C)CC[C@@]3(C)[C@@H]2C1
active: [3] -1.44 | [4] -0.357
inactive: [1] 0.0264 | [2] 0.158

NCC(CC(=O)O)c1ccc(Cl)cc1 (centres undefined)
inactive: [1] 0.0966 | [2] 0.12 | [7] 0.221 | [8] 0.138 | [3] 0.123 | [4] 0.15 | [9] 0.124 | [10] 0.0836

CCC(N)C(O)c1ccc(O)c(O)c1 (centres undefined)
inactive: [1] 0.161 | [2] 0.0223 | [3] 0.0883 | [4] 0.0282

C[C@]12CC[C@H](O)CC1=CC[C@@H]1[C@@H]2CC[C@]2(C)C(=O)CC[C@@H]12
inactive: [13] -0.0409 | [14] 0.0562 | [1] 0.164 | [2] 0.131 | [7] 0.133 | [8] 0.0866 | [15] 0.0564 | [16] 0.076 | [17] -0.013 | [18] 0.0349 | [3] 0.137 | [4] 0.104 | [9] 0.173 | [10] 0.152 | [19] 0.0481 | [20] 0.0405 | [21] 0.0125 | [22] 0.0569 | [23] -0.0287 | [24] -0.0258

CCC(C)C(=O)O[C@@H]1C[C@@]2(C)[C@H](c3ccoc3)OC(=O)CC23OC2(C)OC14C1(C)[C@@H](CC(=O)OC)C5(C)CC1(O)C(O)([C@@H](OC(C)=O)C43O2)[C@H]5OC(=O)C1(C)OC1C (some centres undefined)
inactive: [1] 0.0892 | [2] 0.0664 | [3] 0.0941 | [4] 0.178

O=C(O)COc1cc(Cl)c(Cl)cc1Cl
inactive: [1] 0.0712 | [2] 0.0603 | [3] 0.0828 | [4] 0.0118

c1ccc2c3c([nH]c2c1)CNCC3
inactive: [1] 0.101 | [2] 0.0693 | [3] 0.2 | [4] 0.0982

FC(F)(F)c1cccc(N2CCNCC2)c1
inactive: [1] 0.112 | [2] 0.0689 | [3] 0.176 | [4] 0.0985

CN1C2CCC1CC(OC(c1ccccc1)c1ccc(Cl)cc1)C2 (centres undefined)
inactive: [7] 0.142 | [8] 0.124 | [9] 0.232 | [10] 0.111

CC(C)CC(NC(=O)C(Cc1ccccc1)NC(=O)CNC(=O)CNC(=O)C(N)Cc1ccc(O)cc1)C(=O)O (centres undefined)
inactive: [1] 0.0697 | [2] 0.0904 | [3] 0.0902 | [4] 0.179

Cc1nccc2c1[nH]c1ccccc12
inactive: [1] 0.0742 | [2] 0.0176 | [7] 0.227 | [8] 0.0311 | [3] 0.126 | [4] 0.136 | [9] 0.107 | [10] 0.0839

c1ccc2c(c1)[nH]c1cnccc12
inactive: [1] 0.0149 | [2] -0.0111 | [3] 0.101 | [4] 0.0791

Cc1c2ccncc2c(C)c2c1[nH]c1ccccc12
active: [9] -0.136
inactive: [7] 0.0843 | [8] 0.00884 | [10] -0.00745

Cc1ccccc1O
inactive: [1] 0.162 | [2] 0.0964 | [3] 0.189 | [4] 0.175

COC(C)(C)CCCC(C)C/C=C/C(C)=C/C(=O)OC(C)C (centres undefined)
inactive: [1] -0.00169 | [2] 0.0238 | [3] 0.116 | [4] 0.0204

COc1ccccc1N1CCNCC1
inactive: [1] 0.0547 | [2] 0.0205 | [7] 0.228 | [8] 0.0463 | [3] 0.105 | [4] 0.112 | [9] 0.201 | [10] 0.0929

c1ccc2c(N3CCNCC3)cccc2c1
inactive: [7] 0.144 | [8] -0.113
active: [9] -0.803 | [10] -0.746

c1ccc2nc(N3CCNCC3)ccc2c1
inactive: [1] 0.0719 | [2] 0.0592 | [7] 0.196 | [8] 0.0365 | [3] 0.0383 | [4] 0.12 | [9] 0.14 | [10] 0.00635

C[C@]12Cc3cn4c(nc3C=C1CCC1C2CC[C@@]2(C)[C@H]1CC[C@@]2(O)C#N)nc1ccccc14 (some centres undefined)
inactive: [7] 0.119 | [8] 0.112 | [9] 0.295 | [10] 0.0843

Cc1[nH]c2ccccc2c1CN(C)C
inactive: [1] 0.0738 | [2] 0.0842 | [3] 0.116 | [4] 0.138

NC(C(=O)O)c1cc(=O)[nH]o1 (centres undefined)
inactive: [7] 0.0457 | [8] -0.00138 | [9] 0.0296 | [10] 0.048

C=C1C([C@]2(C)C(CC(=O)OC)[C@@](C)(COC(C)=O)OC(=O)C[C@@H]2OC(C)=O)[C@@H](OC=O)[C@H](OC(=O)C(OC(C)=O)C(C)CC)[C@@]2(C)[C@H](c3ccoc3)CC(=O)C12O (some centres undefined)
inactive: [1] 0.0373 | [2] -0.0517 | [3] 0.0516 | [4] -0.0237

C/C(O)=C(\C#N)C(=O)Nc1cc(Br)ccc1Br
active: [3] -0.396 | 25 µM, library screen: screen1, EWS-FLI1 expression: high (no doxycycline) -0.451
inactive: 0.025 µM, library screen: screen1, EWS-FLI1 expression: high (no doxycycline) 0.198 | 0.025 µM, library screen: screen1, EWS-FLI1 expression: low (doxycycline-induced shRNA knockdown) -0.0693 | [1] 0.124 | [2] -0.0251 | [7] 0.133 | [8] 0.0965 | [4] -0.0427 | [9] 0.0403 | [10] 0.0594 | 25 µM, library screen: screen1, EWS-FLI1 expression: low (doxycycline-induced shRNA knockdown) -0.00927

COc1cc2ccc(=O)oc2c2ccoc12
inactive: [1] 0.222 | [2] 0.132 | [3] 0.248 | [4] 0.164

CCN(CC)C(=O)NC1C=C2c3cccc4[nH]cc(c34)CC2N(C)C1 (centres undefined)
inactive: [7] 0.194 | [8] 0.105 | [9] 0.116 | [10] 0.101

O=[N+]([O-])c1ccc(O[C@@H]2O[C@H](CO)[C@@H](O)[C@H](O)[C@H]2F)c([N+](=O)[O-])c1
inactive: [7] 0.132 | [8] 0.00815 | [9] 0.0628 | [10] 0.111

COc1c2c(cc3c1OCO3)[C@]13C=C[C@H](OC)C[C@H]1N(C2)CC3O (some centres undefined)
inactive: [1] 0.0348 | [2] 0.0745 | [3] 0.0133 | [4] 0.0521

CNC(=O)CSP(=S)(OC)OC
inactive: [1] 0.102 | [2] 0.0684 | [3] 0.15 | [4] 0.0982

COP(=S)(OC)SCn1nnc2ccccc2c1=O
active: [21] -0.267 | [23] -0.422
inactive: [13] -0.0814 | [14] 0.0283 | [1] -0.0615 | [2] 0.0291 | [15] -0.0468 | [16] 0.0348 | [17] -0.0952 | [18] 0.162 | [3] 0.00869 | [4] 0.101 | [19] -0.136 | [20] 0.125 | [22] 0.196 | [24] 0.00265

CCCN1CCc2cccc3c2[C@H]1Cc1ccc(O)c(O)c1-3
inactive: [7] 0.161 | [8] 0.0862 | [9] 0.178 | [10] 0.107

CC(C)=CCOc1c2occc2cc2ccc(=O)oc12
inactive: [1] 0.059 | [2] 0.0156 | [3] 0.0916 | [4] -0.0403

Clc1ccc(C(c2ccc(Cl)cc2)C(Cl)(Cl)Cl)cc1
inactive: [1] 0.0479 | [2] 0.0234 | [3] 0.0726 | [4] 0.147

CN(C)C(=S)SSC(=S)N(C)C
active: [1] -2.91 | [2] -2.1 | [3] -2.99 | [4] -2.02

C[C@]12CC[C@@H](O)C[C@@H]1CC[C@@H]1[C@@H]2CC[C@]2(C)[C@@H](O)CC[C@@H]12
inactive: [7] 0.0177 | [8] 0.137 | [9] 0.141 | [10] 0.0662
